ChEMBL document CHEMBL3988442, “University of Dundee, Small-Polar-MMV Screening Library” (2021)
For some of these results: Potency and affinity values are given separately.

How the values were obtained:
Set-up in all cases: scale not given: direction of the effect not stated beside the values
[1] = molecular target: Protein translocase subunit SecA (Escherichia coli (strain K12)) (UniProt P10408); assay: Assay to Identify E. coli SecA ATPase Inhibitors; format: functional; details: 30 µM
[2] = molecular target: T1, Ubiquitin-activating enzyme e1, putative (Leishmania donovani (strain BPK282A1)) (UniProt E9BSI1); assay: Leishmania donovani Ubiquitin Activating Enzyme (LdE1); format: functional; details: 30 µM
T1 sequence (whole entry): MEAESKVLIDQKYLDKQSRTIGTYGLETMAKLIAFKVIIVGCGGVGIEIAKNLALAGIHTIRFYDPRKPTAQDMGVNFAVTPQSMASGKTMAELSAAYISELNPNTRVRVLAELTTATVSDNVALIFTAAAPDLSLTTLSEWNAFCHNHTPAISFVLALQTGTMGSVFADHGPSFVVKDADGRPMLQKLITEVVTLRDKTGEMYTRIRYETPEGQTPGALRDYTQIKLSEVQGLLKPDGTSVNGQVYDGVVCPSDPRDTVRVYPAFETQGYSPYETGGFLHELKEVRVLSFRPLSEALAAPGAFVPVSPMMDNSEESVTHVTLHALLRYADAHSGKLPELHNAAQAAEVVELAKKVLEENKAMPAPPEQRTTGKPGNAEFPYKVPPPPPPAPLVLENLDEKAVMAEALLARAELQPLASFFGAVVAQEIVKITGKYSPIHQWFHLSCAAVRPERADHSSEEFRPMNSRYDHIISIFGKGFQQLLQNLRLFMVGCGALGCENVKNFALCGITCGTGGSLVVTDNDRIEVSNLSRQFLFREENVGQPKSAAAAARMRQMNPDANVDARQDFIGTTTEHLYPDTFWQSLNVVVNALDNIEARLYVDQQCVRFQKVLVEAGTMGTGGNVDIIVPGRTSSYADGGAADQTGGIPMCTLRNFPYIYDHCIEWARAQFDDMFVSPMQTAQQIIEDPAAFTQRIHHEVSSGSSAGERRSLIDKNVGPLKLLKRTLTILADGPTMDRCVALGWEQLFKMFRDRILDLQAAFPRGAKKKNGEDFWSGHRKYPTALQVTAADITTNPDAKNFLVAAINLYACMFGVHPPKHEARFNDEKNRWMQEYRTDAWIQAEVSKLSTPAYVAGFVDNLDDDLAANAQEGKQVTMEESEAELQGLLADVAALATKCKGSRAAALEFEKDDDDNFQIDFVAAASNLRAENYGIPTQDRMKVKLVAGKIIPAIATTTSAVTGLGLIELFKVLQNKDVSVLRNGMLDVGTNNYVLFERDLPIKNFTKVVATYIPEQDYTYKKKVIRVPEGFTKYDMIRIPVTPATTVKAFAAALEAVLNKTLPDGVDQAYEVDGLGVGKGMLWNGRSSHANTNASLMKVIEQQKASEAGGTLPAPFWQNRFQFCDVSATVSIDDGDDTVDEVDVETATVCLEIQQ

[3] = molecular target: AMP-activated protein kinase, AMPK (Homo sapiens) (UniProt P54646+O43741+P54619+Q9UGJ0+Q9Y478+Q13131+Q9UGI9); assay: AMP-dependent Kinase enzyme assay. An in vitro enzyme assay that detects ADP turnover that is directly proportional to AMPK activity. This uses naive AMPK that is activated during the assay with MK-8722; format: functional; details: 30 µM
[4] = molecular target: Sialic acid-binding Ig-like lectin 9 (Homo sapiens) (UniProt Q9Y336); assay: Hs-Siglec9 ALPHAscreen SOP 20170721; details: 10 µM
Chain of Sialic acid-binding Ig-like lectin 9 (Homo sapiens) (Q9Y336 whole entry): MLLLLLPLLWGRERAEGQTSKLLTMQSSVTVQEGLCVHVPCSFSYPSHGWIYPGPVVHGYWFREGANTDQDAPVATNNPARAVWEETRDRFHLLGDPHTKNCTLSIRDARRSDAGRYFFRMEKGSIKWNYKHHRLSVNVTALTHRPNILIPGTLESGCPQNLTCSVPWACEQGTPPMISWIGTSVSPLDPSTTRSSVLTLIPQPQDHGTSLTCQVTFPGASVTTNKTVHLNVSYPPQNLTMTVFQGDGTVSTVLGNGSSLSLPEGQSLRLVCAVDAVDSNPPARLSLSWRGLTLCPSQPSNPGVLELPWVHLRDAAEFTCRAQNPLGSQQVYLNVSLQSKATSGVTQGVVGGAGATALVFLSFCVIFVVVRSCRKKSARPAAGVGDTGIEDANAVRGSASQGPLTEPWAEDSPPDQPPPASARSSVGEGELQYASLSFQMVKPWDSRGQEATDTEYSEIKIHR

Trypanosoma cruzi = assay: Trypanosoma cruzi phosphomannomutase and mannose-1-phosphate guanylyltransferase assay; format: functional; details: 10 µM
[5] = molecular target: T2, Arginase-2, mitochondrial (Homo sapiens) (UniProt P78540); assay: in vitro enzyme assay to detect the production of urea directly proportional to the activity of Arginase II; format: functional; details: 33.3 µM; note: in the data most compounds retested in dose-response had high values
T2 sequence (whole entry): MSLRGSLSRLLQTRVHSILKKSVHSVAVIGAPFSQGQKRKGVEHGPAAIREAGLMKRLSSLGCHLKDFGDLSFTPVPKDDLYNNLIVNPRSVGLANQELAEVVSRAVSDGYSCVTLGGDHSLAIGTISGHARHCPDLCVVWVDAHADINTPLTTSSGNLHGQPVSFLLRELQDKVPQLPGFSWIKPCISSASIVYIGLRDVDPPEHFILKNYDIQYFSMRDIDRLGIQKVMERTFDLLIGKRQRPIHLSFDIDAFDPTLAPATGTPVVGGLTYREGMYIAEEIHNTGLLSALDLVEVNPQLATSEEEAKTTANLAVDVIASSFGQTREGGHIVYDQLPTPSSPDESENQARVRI

[6] = molecular target: T3, Proteasome subunit beta (Trypanosoma cruzi) (UniProt O96673); assay: Trypanosoma cruzi proteasome chymotrypsin-like activity (TcProtChymo) assay.; note: in the data most compounds retested in dose-response had high values; format: functional; details: 9.37 µM
T3 sequence (whole entry): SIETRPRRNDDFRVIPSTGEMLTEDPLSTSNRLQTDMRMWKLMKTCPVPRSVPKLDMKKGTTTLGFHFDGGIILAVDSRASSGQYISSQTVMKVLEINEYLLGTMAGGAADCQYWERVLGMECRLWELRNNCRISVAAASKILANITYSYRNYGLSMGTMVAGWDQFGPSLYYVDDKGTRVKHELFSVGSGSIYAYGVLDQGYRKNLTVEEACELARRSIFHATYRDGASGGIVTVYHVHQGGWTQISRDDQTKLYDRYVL

Homo sapiens = species: Homo sapiens; assay: To identify inhibition of the IFN signalling (Jak-Stat) pathway via expression of an eGFP reporter gene under the control of an IFN-stimulated response element (ISRE) containing MxA promoter.; format: functional; details: 30 µM
[7] = molecular target: T4, Tyrosyl-tRNA synthetase, putative (Trypanosoma cruzi (strain CL Brener)) (UniProt Q4DSP6); assay: Trypanosoma cruzi tyrosyl tRNA synthetase (TcYRS) _High Tyrosine SOP; format: functional; details: 30 µM; note: in the data most compounds retested in dose-response had high values
T4 sequence (whole entry): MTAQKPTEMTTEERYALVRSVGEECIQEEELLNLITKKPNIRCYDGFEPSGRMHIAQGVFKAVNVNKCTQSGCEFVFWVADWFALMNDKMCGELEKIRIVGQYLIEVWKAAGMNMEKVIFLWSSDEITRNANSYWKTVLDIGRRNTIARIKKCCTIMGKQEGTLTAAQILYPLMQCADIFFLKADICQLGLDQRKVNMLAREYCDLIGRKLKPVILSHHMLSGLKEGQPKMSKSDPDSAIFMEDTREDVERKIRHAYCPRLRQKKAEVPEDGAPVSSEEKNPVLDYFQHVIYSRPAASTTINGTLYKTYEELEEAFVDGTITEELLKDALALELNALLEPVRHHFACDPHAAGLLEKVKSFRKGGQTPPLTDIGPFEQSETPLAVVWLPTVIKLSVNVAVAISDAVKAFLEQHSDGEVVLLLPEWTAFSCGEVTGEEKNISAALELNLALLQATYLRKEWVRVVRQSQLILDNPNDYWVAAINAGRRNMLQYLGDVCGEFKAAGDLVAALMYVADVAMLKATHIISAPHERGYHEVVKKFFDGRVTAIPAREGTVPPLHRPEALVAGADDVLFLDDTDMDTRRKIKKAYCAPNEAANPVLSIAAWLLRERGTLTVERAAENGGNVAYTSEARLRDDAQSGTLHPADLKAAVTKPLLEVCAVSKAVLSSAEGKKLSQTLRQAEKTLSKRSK

[8] = molecular target: T4, Tyrosyl-tRNA synthetase, putative (Trypanosoma cruzi (strain CL Brener)); assay: Trypanosoma cruzi tyrosyl tRNA synthetase (TcYRS) SOP; format: functional; details: 30 µM
[9] = molecular target: Chromo domain-containing protein 1 (Saccharomyces cerevisiae (strain ATCC 204508 / S288c) (Baker's yeast)) (UniProt P32657); assay: ScCHD-1 Enzyme Inhibition Assay; format: functional; details: 30 µM; note: in the data most compounds retested in dose-response had high values
Chain of Chromo domain-containing protein 1 (Saccharomyces cerevisiae (strain ATCC 204508 / S288c) (Baker's yeast)) (P32657 whole entry, the tested form may be a part): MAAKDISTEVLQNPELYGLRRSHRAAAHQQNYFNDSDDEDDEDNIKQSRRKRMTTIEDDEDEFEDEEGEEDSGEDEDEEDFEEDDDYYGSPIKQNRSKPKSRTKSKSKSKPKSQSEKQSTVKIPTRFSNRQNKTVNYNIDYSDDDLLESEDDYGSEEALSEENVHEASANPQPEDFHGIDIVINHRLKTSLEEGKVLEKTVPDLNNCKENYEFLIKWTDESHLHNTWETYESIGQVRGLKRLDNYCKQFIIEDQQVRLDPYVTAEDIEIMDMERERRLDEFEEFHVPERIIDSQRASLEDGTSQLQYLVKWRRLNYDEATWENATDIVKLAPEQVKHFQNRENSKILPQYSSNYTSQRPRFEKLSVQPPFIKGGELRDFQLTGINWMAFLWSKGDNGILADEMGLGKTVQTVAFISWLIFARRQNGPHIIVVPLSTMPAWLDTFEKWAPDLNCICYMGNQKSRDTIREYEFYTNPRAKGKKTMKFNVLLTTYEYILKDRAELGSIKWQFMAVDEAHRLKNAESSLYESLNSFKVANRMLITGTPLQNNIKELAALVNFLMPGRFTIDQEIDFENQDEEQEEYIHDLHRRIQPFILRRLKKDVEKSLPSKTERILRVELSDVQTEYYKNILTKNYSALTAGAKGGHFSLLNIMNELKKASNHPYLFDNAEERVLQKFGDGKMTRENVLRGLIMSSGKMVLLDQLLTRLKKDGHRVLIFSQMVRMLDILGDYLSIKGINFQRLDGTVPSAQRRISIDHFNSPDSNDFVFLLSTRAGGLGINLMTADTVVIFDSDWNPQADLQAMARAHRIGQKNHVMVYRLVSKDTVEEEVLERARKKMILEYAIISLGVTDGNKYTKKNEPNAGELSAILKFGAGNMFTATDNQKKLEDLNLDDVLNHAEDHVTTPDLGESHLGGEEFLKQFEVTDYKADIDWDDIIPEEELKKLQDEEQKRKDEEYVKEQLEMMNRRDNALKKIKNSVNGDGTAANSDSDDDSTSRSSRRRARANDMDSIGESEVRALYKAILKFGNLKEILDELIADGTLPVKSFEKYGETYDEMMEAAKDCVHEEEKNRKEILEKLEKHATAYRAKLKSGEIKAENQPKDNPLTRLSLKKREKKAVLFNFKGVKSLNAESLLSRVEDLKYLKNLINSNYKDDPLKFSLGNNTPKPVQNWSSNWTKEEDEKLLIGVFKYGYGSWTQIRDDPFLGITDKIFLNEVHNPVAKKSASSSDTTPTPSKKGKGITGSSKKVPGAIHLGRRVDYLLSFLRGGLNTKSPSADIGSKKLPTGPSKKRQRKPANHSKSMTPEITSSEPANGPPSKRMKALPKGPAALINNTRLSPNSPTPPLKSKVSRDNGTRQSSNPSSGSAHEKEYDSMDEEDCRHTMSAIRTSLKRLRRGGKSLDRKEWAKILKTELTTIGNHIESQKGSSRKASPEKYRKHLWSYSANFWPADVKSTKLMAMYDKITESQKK

Chain of Protein translocase subunit SecA (Escherichia coli (strain K12)) (P10408 whole entry): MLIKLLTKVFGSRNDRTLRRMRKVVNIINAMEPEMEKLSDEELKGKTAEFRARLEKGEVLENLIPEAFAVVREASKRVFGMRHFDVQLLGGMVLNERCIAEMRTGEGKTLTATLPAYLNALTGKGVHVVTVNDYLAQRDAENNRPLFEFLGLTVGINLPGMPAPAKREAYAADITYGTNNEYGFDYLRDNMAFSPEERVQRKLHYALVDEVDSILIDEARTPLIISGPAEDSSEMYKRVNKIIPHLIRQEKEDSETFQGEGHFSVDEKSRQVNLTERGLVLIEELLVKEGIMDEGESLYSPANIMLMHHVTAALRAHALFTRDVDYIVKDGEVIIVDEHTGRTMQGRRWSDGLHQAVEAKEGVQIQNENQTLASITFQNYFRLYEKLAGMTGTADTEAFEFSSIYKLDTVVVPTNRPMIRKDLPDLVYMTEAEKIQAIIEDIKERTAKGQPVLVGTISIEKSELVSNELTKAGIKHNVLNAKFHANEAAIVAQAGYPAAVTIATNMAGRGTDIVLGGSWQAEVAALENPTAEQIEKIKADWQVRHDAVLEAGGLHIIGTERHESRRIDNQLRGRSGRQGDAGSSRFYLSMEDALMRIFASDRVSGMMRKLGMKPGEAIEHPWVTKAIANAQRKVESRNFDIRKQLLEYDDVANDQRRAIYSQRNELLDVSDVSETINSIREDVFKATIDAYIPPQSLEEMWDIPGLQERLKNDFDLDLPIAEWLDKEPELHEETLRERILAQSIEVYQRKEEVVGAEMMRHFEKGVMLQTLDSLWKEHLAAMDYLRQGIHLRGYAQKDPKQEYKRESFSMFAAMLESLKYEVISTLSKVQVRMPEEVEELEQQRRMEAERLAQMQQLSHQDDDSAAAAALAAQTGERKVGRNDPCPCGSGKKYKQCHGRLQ

Structure (SMILES) | Percent Effect [1] [%] | Percent Effect [2] [%] | Percent Effect [3] [%] | Percent Effect [4] [%] | Percent Effect (Trypanosoma cruzi) [%] | Percent Effect [5] [%] | Percent Effect [6] [%] | Percent Effect (Homo sapiens) [%] | Percent Effect [7] [%] | Percent Effect [8] [%] | Percent Effect [9] [%]
Cc1csc(N2CCN(CC(=O)Nc3c(C)n[nH]c3C)CC2C)n1 (stereo unspecified) | -1.64 | 21.6 | -4.71 | -7.72 | -2.88 | -3.51 | 15.4 | 5.89 | 3.96 | 13.4 | -4.83
Cc1cccc(OCCC(=O)N2CCCN(CC(N)=O)CC2)c1C | -3.47 | 17.7 | -7.09 | 14.1 | 1.6 | -3.42 | 4.34 | -12.7 | 1.48 | 16.5 | -5.52
CC(=O)c1cccc(OCCCC(=O)N(C)Cc2cccc(O)c2)c1 | -2.9 | 2.7 | 5.1 | 4.56 | 0.193 | 4.29 | 3.28 | 8.19 | -0.529 | 0 | -3.66
COc1cccc2c1ccn2CCNC(=O)C(C)C | -1.68 | 20 | 0.539 | 3.44 | 0.393 | -1.94 | 18.5 | 26.9 | 7.41 | 12.8 | -3.78
O=C(CCn1ccccc1=O)Nc1ccc(I)cc1 | -2.63 | 2.7 | -7.9 | 21.2 | 0.684 | -0.248 | 16.6 | 5.89 | 1.07 | 6.17 | 6.86
O=C(c1cccc(OC2CCCC2)c1)N1CCCC(n2cncn2)C1 (stereo unspecified) | -4.01 | 5.41 | 12.1 | 4.98 | 5.57 | -5.61 | -3.06 | 21.5 | 7.39 | 13.6 | -11.7
CCOc1cccc2c1OCC(C(=O)NS(=O)(=O)Cc1ccccc1)=C2 | -2.71 | 0 | 1.17 | -4.5 | -8.59 | 24.9 | 2.52 | 24.4 | -10.3 | -6.17 | -6.55
CC(C)(C)c1noc(CN2CCN(C(=O)c3cccs3)CC2)n1 | -2.39 | 10.4 | 4.2 | -5.86 | -4.68 | 4.27 | 10.3 | 19.4 | 7.77 | 14.6 | -7.8
Cc1cccc(CS(=O)(=O)NCC(O)Cc2ccccc2)c1 (stereo unspecified) | -3.31 | 5.48 | -2.41 | 8.56 | 3.33 | 10.4 | 11.2 | 7.9 | 5.38 | 12.5 | -5.28
CN(C)S(=O)(=O)N1C[C@@H]2CC[C@H](C1)N(Cc1ccc3nsnc3c1)C2 | -6.44 | 9.72 | -22.2 | 43.5 | 3.21 | 21.2 | 4.04 | 4.28 | 2.1 | 12.8 | -5.13
CO[C@H]1CCN(Cc2cccc(C)n2)[C@@H]2CN(Cc3cccnc3)C[C@H]12 | -4.37 | 13.7 | -4.89 | 7.4 | 12.3 | -3.99 | 15.5 | 6.58 | 5.21 | 6.17 | -8.06
